Results on 14 molecules are retold here after publication PMC11062922 (Nature Chemical Biology, 2023).

What all share (parameters): species or system human, MV4-11 + K-562 + COLO205 + SK-N-BE2 + OVCAR-8
Experiment [1] has as its system JAK2. Conditions: read-out: apparent Kd; compound concentrations: 100 nM and 1000 nM (sheet 'Samples'), CATDS: 1; n = 1.
For experiment [2], the system named is HSP90B1. The settings on record: read-out: apparent Kd; compound concentrations:100 nM and 1000 nM (sheet 'Samples'); n = 1.
In experiment [3] the test system is PKN3. The settings on record: read-out: apparent Kd; compound concentrations:100 nM and 1000 nM (sheet 'Samples'); n = 1.
Experiment [4] has as its system PRKX. The settings on record: read-out: apparent Kd; compound concentrations:100 nM and 1000 nM (sheet 'Samples'); n = 1.
Experiment [5] deals with ROCK2. Conditions: read-out: apparent Kd; compound concentrations:100 nM and 1000 nM (sheet 'Samples'); n = 1.
Experiment [6] concerns GSK3A. The settings on record: read-out: apparent Kd, n = 1.
In experiment [7] the test system is GSK3B. Conditions: read-out: apparent Kd, n = 1.
Experiment [8] deals with ICK. The settings on record: read-out: apparent Kd; compound concentrations: 100 nM and 1000 nM (sheet 'Samples'), CATDS: 0.23248137577465; n = 1.
In experiment [9] the test system is ILK. The settings on record: read-out: apparent Kd; compound concentrations: 100 nM and 1000 nM (sheet 'Samples'), CATDS: 0.49132594031882498; n = 1.
In experiment [10] the test system is MAPK10. The settings on record: read-out: apparent Kd, n = 1.
In experiment [11] the test system is HCK. The settings on record: read-out: apparent Kd; compound concentrations: 100 nM and 1000 nM (sheet 'Samples'), CATDS: 0.18431163144464899; n = 1.
Experiment [12] has as its system MAPK14. Conditions: read-out: apparent Kd, n = 1.
For experiment [13], the system named is MDN1. Conditions: read-out: apparent Kd; compound concentrations: 100 nM and 1000 nM (sheet 'Samples'), CATDS: 0.171379045218121; n = 1.
In experiment [14] the test system is RET. The settings on record: read-out: apparent Kd, compound concentrations: 100 nM and 1000 nM (sheet 'Samples'), n = 1.
For experiment [15], the system named is YES1. Conditions: read-out: apparent Kd; compound concentrations: 100 nM and 1000 nM (sheet 'Samples'), CATDS: 0.26066512285863302; n = 1.
Experiment [16] has as its system MAPK11. The settings on record: read-out: apparent Kd, compound concentrations: 100 nM and 1000 nM (sheet 'Samples'), n = 1.
Experiment [17] relates to MAPK9. Conditions: read-out: apparent Kd; compound concentrations:100 nM and 1000 nM (sheet 'Samples'); n = 1.
Experiment [18] deals with MAPKAPK2. The settings on record: read-out: apparent Kd; compound concentrations:100 nM and 1000 nM (sheet 'Samples'); n = 1.
The subject of experiment [19] is NQO1. Conditions: read-out: apparent Kd; compound concentrations:100 nM and 1000 nM (sheet 'Samples'); n = 1.
In experiment [20] the test system is MAP2K1. The settings on record: read-out: apparent Kd; compound concentrations: 100 nM and 1000 nM (sheet 'Samples'), CATDS: 0.27931983910668101; n = 1.
For experiment [21], the system named is MAP2K5. The settings on record: read-out: apparent Kd; compound concentrations:100 nM and 1000 nM (sheet 'Samples'); n = 1.
In experiment [22] the test system is PBK. The settings on record: read-out: apparent Kd; compound concentrations:100 nM and 1000 nM (sheet 'Samples'); n = 1.
Experiment [23] has as its system PTK6. Conditions: read-out: apparent Kd; compound concentrations:100 nM and 1000 nM (sheet 'Samples'); n = 1.
Experiment [24] has as its system RIPK2. Conditions: read-out: apparent Kd; compound concentrations:100 nM and 1000 nM (sheet 'Samples'); n = 1.
The test system of experiment [25] is RIPK3. The settings on record: read-out: apparent Kd; compound concentrations:100 nM and 1000 nM (sheet 'Samples'); n = 1.
Experiment [26] concerns SIK2. Conditions: read-out: apparent Kd; compound concentrations:100 nM and 1000 nM (sheet 'Samples'); n = 1.
Where [27] appears, read: compound concentrations:100 nM and 1000 nM (sheet 'Samples').

Where two headings read alike, the source gives them in different places.

As to `COC(=O)Nc1nc2ccc(S(=O)(=O)c3ccc(NC(=O)Nc4cc(C(F)(F)F)ccc4F)cc3)cc2[nH]1.Cl` [GW680908A], the potency estimated from few doses in [1] was 356 nM.

On to `COc1cc(C2=NC(c3ccc(Cl)cc3F)C(C(=O)Nc3ccc4[nH]ncc4c3)=C(C)N2)ccn1.O=C(O)C(F)(F)F` (stereo not shown) [GSK534911A], for which the potency estimated from few doses in experiment [2] is 1110 nM; in [3], 1830 nM; in experiment [4], 1320 nM; in experiment [5], 220 nM.

Take `Cn1cc(C2=C(c3cccc(OC[C@H](O)CO)c3)C(=O)NC2=O)c2ccccc21` [RO3206173-000]: the potency estimated from few doses is 6.06 nM in [6] (compound concentrations: 100 nM and 1000 nM (sheet 'Samples'), CATDS: 0.54568324377959498); 8.49 nM in experiment [7] (compound concentrations: 100 nM and 1000 nM (sheet 'Samples'), CATDS: 0.46137484559858299).

As for `COc1cccc2c1c(C1=C(c3cn(C)c4ccccc34)C(=O)NC1=O)cn2C` [RO0317494-000], the potency estimated from few doses in [6] (compound concentrations: 100 nM and 1000 nM (sheet 'Samples'), CATDS: 0.489076637072761) is 149 nM; in experiment [7] (compound concentrations: 100 nM and 1000 nM (sheet 'Samples'), CATDS: 0.37680240996491099), 241 nM; in experiment [8] it was 912 nM.

Turning to `Cn1cc(C2=C(c3cn(C)c4cc(Cl)ccc34)C(=O)NC2=O)c2ccccc21` [RO0317597-000], the potency estimated from few doses in experiment [9] is 1590 nM; in [10] (compound concentrations: 100 nM and 1000 nM (sheet 'Samples'), CATDS: 0.50898583433438105) it was 1480 nM.

`COc1cccc(C2=C(Nc3ccc(Cl)c(C(=O)O)c3)C(=O)NC2=O)c1` [SB-390769]: the potency estimated from few doses in [6] (setting [27]) is 323 nM; in experiment [7] (setting [27]) it was 644 nM.

`COc1cc(Nc2nccc(-c3c(-c4cccc(NC(=O)c5c(F)cccc5F)c4)nn4ccccc34)n2)cc(OC)c1OC` [GSK323521A]: the potency estimated from few doses is 1570 nM in [11]; 1560 nM in experiment [12] (compound concentrations: 100 nM and 1000 nM (sheet 'Samples'), CATDS: 0.18472106160443499); 1860 nM in experiment [13]; 1070 nM in experiment [14] (CATDS: 0.22274296302997099); 812 nM in [15].

Turning to `CN(C)CC#Cc1cccc(C(=O)c2cnn(-c3ccc(F)cc3)c2N)c1.Cl` [RO1154641-001], the potency estimated from few doses in experiment [16] (CATDS: 0.57557980724534297) was 758 nM; in experiment [12] (compound concentrations: 100 nM and 1000 nM (sheet 'Samples'), CATDS: 0.44196522207196598) it was 1300 nM.

In the case of `Cl.Cn1c(=O)c(Oc2ccccc2F)cc2cnc(NC3CCOCC3)nc21` [RO3304805-001], the potency estimated from few doses is 1050 nM in experiment [10] (setting [27]); 58.4 nM in experiment [12] (setting [27]); 484 nM in experiment [17]; 73.7 nM in experiment [18]; 1480 nM in experiment [19].

With `COc1cc2c(Nc3cccc(NC(=O)c4ccccc4)c3)ncnc2cc1OCCCN1CCOCC1` [GSK223810A], the potency estimated from few doses in [20] is 2310 nM; in experiment [16] (CATDS: 0.33231746948784902), 1550 nM; in experiment [14] (CATDS: 0.41481657466373201), 1030 nM.

With `Fc1ccc(Nc2nccc(-c3c(-c4ccc(Cl)cc4)nn4ncccc34)n2)cc1F` [GW829058X], the potency estimated from few doses in experiment [10] (compound concentrations: 100 nM and 1000 nM (sheet 'Samples'), CATDS: 0.57984182911323701) was 726 nM; in experiment [12] (compound concentrations: 100 nM and 1000 nM (sheet 'Samples'), CATDS: 0.43948476052302998), 1280 nM.

For the molecule `Cl.Nc1c(C(=O)c2cccc(-c3cccnc3)c2)cnn1-c1ccc(F)cc1F` [RO1164194-001], the potency estimated from few doses in experiment [16] (CATDS: 0.82795584306013303) was 112 nM; in [12] (compound concentrations: 100 nM and 1000 nM (sheet 'Samples'), CATDS: 0.35813974934326798), 968 nM.

In the case of `CN1CCN(CCc2cccc(C(=O)c3cnn(-c4ccc(F)cc4)c3N)c2)CC1.Cl` [RO1160347-001], the potency estimated from few doses in [16] (CATDS: 1) was 1330 nM.

In the case of `CNC(=O)Oc1cc(C)c(/C=C/c2cncc(C(=O)NC)c2)c(C)c1` [GW432441X], the potency estimated from few doses was 231 nM in experiment [21]; 1680 nM in experiment [22]; 45.3 nM in [23]; 28.1 nM in experiment [24]; 399 nM in [25]; 1320 nM in [26].
